Screens as filed in PubChem BioAssay.
Hits are enriched below; roughly 2.1% of the tested compounds scored in any of these assays.
Myc binder: binders of human c-Myc, primary screen, biochemical, small molecule microarray, anti-His fluorescence; Myc proto-oncogene protein (Homo sapiens), P01106; calls only; AID 624141, 2012; His-c-Myc binding; hit rate 1.5% among 17,000;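 active = spot fluorescence over background with P-value below 7% in all four replicate spots, showing protein binding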
p53 mut binder: binders of human mutant p53, primary screen, biochemical, small molecule microarray, anti-GST fluorescence. small molecule microarray binding. calls only. mutant tumor protein p53 (GST-tagged), Homo sapiens. hit rate 0.4% among 17,000. AID 624136, 2012;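 active = compounds whose four printed spots each glow above background more than chance allows, each with a p-value under 7%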
NFkB SMM: binders of NF-kB p50 subunit, primary screen, biochemical, small molecule microarray, anti-His fluorescence; Nuclear factor NF-kappa-B p105 subunit (Homo sapiens), P19838; anti-His fluorescence binding; calls only; hit rate 1.3% among 17,000; AID 624139, 2012;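 active = spot fluorescence over background significantly raised, with a chance value under 7% in all four replicate spots of the compound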;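 note: probe protein is his-tagged human p50 processed subunit at 1 µg/ml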
STAT3 SMM: STAT3 binders, primary screen, biochemical, small molecule microarray, single point, set 2; calls only; AID 624138, 2012; Signal transducer and activator of transcription 3 (Homo sapiens), P40763; hit rate 0.2% among 17,000; His-STAT3 binding, anti-His fluorescence;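 active = compounds whose four printed spots each show fluorescence over background unusually high for their array block, chance value under 7%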
Calls only; - = inactive; + = active, no number.

SMILES	Myc binder	p53 mut binder	NFkB SMM	STAT3 SMM
CC(=O)Oc1ccc(/C=C/c2cc(OC(C)=O)cc(OC(C)=O)c2)cc1	-	-	-	-
COC(=O)C=CC(=O)NC1CCC2(O)C3Cc4ccc(O)c5c4C2(CCN3CC2CC2)C1O5 (centres undefined)	-	-	-	-
Cc1ccc2c(c1)Cc1c(C(=O)NC3CCCCC3)nn(-c3ccc(Cl)cc3Cl)c1-2	-	-	+	-
CCCCC/C=C/C/C=C/C/C=C/C/C=C/CCCC(=O)NCCCC(=O)O	-	-	-	-
CCC(C)[C@H]1C(=O)O[C@H](C(C)C)C(=O)N(C)[C@@H](C(C)C)C(=O)O[C@H](C(C)C)C(=O)N(C)[C@@H](C(C)C)C(=O)O[C@H](C(C)C)C(=O)N1C (some centres undefined)	-	-	+	-
CO[C@H]1[C@@H](O)[C@@H](C)O[C@@H](OC2CCC3(C)C(CC[C@@H]4[C@@H]3CCC3(C)C(C5=CC(=O)OC5)C(O)CC43O)C2)[C@@H]1O (some centres undefined)	-	-	-	-
CCCN1CCCC2Cc3[nH]ncc3CC21 (centres undefined)	-	-	-	-
COC1CC(OC2CCC3(C)C(CCC4(O)C3CC(OC(=O)c3ccccc3)C3(C)C(O)(C(C)=O)CCC43O)C2)OC(C)C1OC1CC(OC)C(OC2OC(C)C(O)C(OC)C2O)C(C)O1 (centres undefined)	+	-	+	-
O=C(O)C1C2CCC(O2)C1C(=O)NCCc1ccccc1 (centres undefined)	+	-	-	-
CCC(CO)NC(=O)C1C=C2c3cccc4[nH]cc(c34)CC2N(C)C1 (centres undefined)	+	-	+	-
CC[C@@H](CO)NC(=O)[C@@H]1C=C2c3cccc4c3c(cn4C)C[C@H]2N(C)C1	+	-	-	-
COc1cc2cc(c1Cl)N(C)C(=O)CC(OC(=O)C(C)C)C1(C)OC1C(C)C1CC(O)(NC(=O)O1)C(OC)/C=C/C=C(/C)C2 (centres undefined)	-	-	-	-
